This is an account of results in PubChem BioAssay (NCI).

Among the test systems are DU-145 prostate; K-562 leukemia; MALME-3M melanoma; MDA-MB-231 breast; RXF 393 renal; SF-268 CNS; SF-295 CNS; SF-539 CNS; UACC-257 melanoma; M14 melanoma.
Common to all, as to assay: NCI-60 one-dose screen, 48 h (100 = growth as untreated, 0 = no growth, -100 = all killed)
Conditions in all cases: 10 µM unless noted

Compounds without any hit were thinned out: in the full panel of roughly 83,000, 20% have a hit.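 Interpretation: 100, growth as untreated; towards 0, rising growth inhibition; 0, no net growth; 0 to -100, cell death. Compounds scoring below 10 were considered active.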 Unmarked numbers belong to inactive results. Calls of active or inactive are those of the source.

For `COc1ccccc1CNCCCCCCCCCCCCN1C(=O)c2ccc3c4c(ccc(c24)C1=O)C(=O)N(CCCCCCCCCCCCNCc1ccccc1OC)C3=O`, the growth was 51.2% in the assay on DU-145 prostate; 35.2% in the assay with K-562 leukemia; 97.6% in the assay on MALME-3M melanoma; 64.1% in the assay on MDA-MB-231 breast; -69.6% (active) with RXF 393 renal; 69.4% with SF-268 CNS. For the same compound, the growth in the assay on SF-295 CNS is 49.4%; in the assay on SF-539 CNS, 1.92% (active); in the assay with UACC-257 melanoma, 113%; in the assay on M14 melanoma, 80.2%.

On to `O=C1NC(=S)S/C1=C\c1cccc([N+](=O)[O-])c1`, for which the growth in the assay with DU-145 prostate is 111%; in the assay on K-562 leukemia it was 68.5%; with MALME-3M melanoma it was 153%; with MDA-MB-231 breast it was 93.8%; in the assay on RXF 393 renal, 153%; in the assay on SF-268 CNS, 89.9%. Besides, the growth in the assay with SF-295 CNS was 91.3%; in the assay on SF-539 CNS, 88.6%; in the assay with UACC-257 melanoma it was 88.8%; in the assay on M14 melanoma, 97.4%.

Turning to `CCCCCCCC/C=C\CCCCCCCCOc1cccc(CC(=O)NCC[N+]2(C)CCCCC2)c1`, the growth in the assay on DU-145 prostate was 84.5%; in the assay with K-562 leukemia it was 46.2%; with MALME-3M melanoma, 79.1%; in the assay on MDA-MB-231 breast it was 71.2%; in the assay with RXF 393 renal it was -2.16% (active); with SF-268 CNS, 61.6%. Also, the growth with SF-295 CNS is 87.5%; in the assay on SF-539 CNS, 99.1%; in the assay with UACC-257 melanoma it was 98.5%; with M14 melanoma it was 84.4%.

In the case of `Cc1c(NCC(=O)Nc2nc3ccccc3[nH]2)c(=O)n(-c2ccccc2)n1C`, the growth in the assay with DU-145 prostate was 112%; in the assay with K-562 leukemia, 101%; in the assay with MALME-3M melanoma, 98.4%; in the assay on MDA-MB-231 breast, 99.3%; with RXF 393 renal, 102%; in the assay on SF-268 CNS it was 103%. Moreover, the growth is 109% with SF-295 CNS, 97.7% in the assay on SF-539 CNS, 94.4% in the assay on UACC-257 melanoma and 105% in the assay on M14 melanoma.

Regarding `CCC(=O)Nc1nnc(Cc2ccc(OC)c(OC)c2)s1`, the growth was -49.6% (active) with DU-145 prostate; 2.4% (active) with K-562 leukemia; -46.3% (active) with MALME-3M melanoma; 1.66% (active) in the assay on MDA-MB-231 breast; -32.9% (active) with RXF 393 renal; -14% (active) with SF-268 CNS. Moreover, the growth is -78.7% (active) in the assay with SF-295 CNS, -74.1% (active) in the assay on SF-539 CNS, -26.3% (active) with UACC-257 melanoma and 22.7% in the assay with M14 melanoma.

As to `O=S(=O)(Nc1ccccc1Cl)c1ccc(-c2cnc(C3CC3)o2)cc1`, the growth was 13.5% with DU-145 prostate; 20.1% in the assay with K-562 leukemia; 47.3% with MALME-3M melanoma; 34.8% with MDA-MB-231 breast; -27% (active) in the assay with RXF 393 renal; 53.5% in the assay with SF-268 CNS. For the same compound, the growth in the assay with SF-295 CNS was 12.2%; in the assay with SF-539 CNS, -22.7% (active); in the assay on UACC-257 melanoma it was 69.4%; with M14 melanoma, 19%.

`O=C1NC(=O)C2(CCCC2C(=O)O)N1` (stereo not given): the growth with DU-145 prostate was 120%; in the assay with K-562 leukemia, 98%; in the assay with MALME-3M melanoma it was 140%; in the assay on MDA-MB-231 breast, 105%; with RXF 393 renal, 117%; in the assay with SF-268 CNS, 109%. The growth in the assay with SF-295 CNS was 99.8%; in the assay on SF-539 CNS it was 101%; with UACC-257 melanoma it was 86.7%; with M14 melanoma it was 106%.

As for `O=c1[nH]c(=S)c2c(n1CCCO)CCC2`, the growth in the assay with DU-145 prostate is 108%; in the assay with K-562 leukemia, 93.4%; in the assay on MALME-3M melanoma, 92.9%; with MDA-MB-231 breast, 102%; with RXF 393 renal, 113%; in the assay with SF-268 CNS, 100%. For the same compound, the growth in the assay with SF-295 CNS is 102%; with SF-539 CNS it was 104%; in the assay with UACC-257 melanoma it was 96.7%; in the assay with M14 melanoma, 97%.

Consider `Cc1ccc(C)c2c1sc1nc3nc4sc5ccccc5n4c(=N)c3c(=O)n12`, for which the growth in the assay on DU-145 prostate was 108%; with K-562 leukemia it was 132%; in the assay on MALME-3M melanoma, 143%; with MDA-MB-231 breast, 93.5%; in the assay with RXF 393 renal, 122%; in the assay with SF-268 CNS, 95.6%. Besides, the growth in the assay with SF-295 CNS was 104%; in the assay with SF-539 CNS, 101%; with UACC-257 melanoma it was 129%; in the assay on M14 melanoma, 94.8%.

On to `COc1ccc(-c2nn(-c3ccc(NC(=O)c4ccc(Cl)c(Cl)c4)cc3)cc2-c2ccncc2)cc1Cl`, for which the growth with DU-145 prostate is 68.4%; in the assay with K-562 leukemia it was 5.86% (active); in the assay with MALME-3M melanoma it was 43%; with MDA-MB-231 breast, -16.3% (active); in the assay with RXF 393 renal, -82.1% (active); in the assay on SF-268 CNS, 49.2%. Moreover, the growth with SF-295 CNS is -31.5% (active); with SF-539 CNS, 26%; in the assay with UACC-257 melanoma it was 93.3%; in the assay on M14 melanoma, 6.62% (active).

On to `O=C(COc1cccc(/C=C2\COc3ccccc3C2=O)c1)c1ccccc1`, for which the growth was 101% in the assay with DU-145 prostate; 17.1% in the assay with K-562 leukemia; 90% in the assay on MALME-3M melanoma; 83.8% in the assay on MDA-MB-231 breast; 69.5% in the assay on RXF 393 renal; 88.7% with SF-268 CNS. Also, the growth in the assay on SF-295 CNS was 115%; with SF-539 CNS, 90.4%; with UACC-257 melanoma, 72.9%; with M14 melanoma it was 60.9%.

Regarding `Cc1cccc2c(=O)c3c(sc12)c(NCCNCCO)nc1ccccc13`, the growth was 27.3% in the assay with DU-145 prostate; -65.7% (active) with K-562 leukemia; -42.2% (active) in the assay with MALME-3M melanoma; -15.3% (active) in the assay with MDA-MB-231 breast; 38.1% in the assay on RXF 393 renal; 56.6% with SF-268 CNS. Also, the growth in the assay on SF-295 CNS was 65%; in the assay with SF-539 CNS, 50.6%; with UACC-257 melanoma, 77.8%; in the assay with M14 melanoma it was -56.4% (active).

On to `COc1nc2c(cc1S(=O)(=O)c1ccccc1)CCc1c-2cnn1-c1ccccc1Cl`, for which the growth is 90.8% with DU-145 prostate; 54.3% in the assay on K-562 leukemia; 97.4% with MALME-3M melanoma; 70.2% with MDA-MB-231 breast; 52.6% in the assay with RXF 393 renal; 74.1% in the assay with SF-268 CNS. Besides, the growth in the assay with SF-295 CNS is 63%; in the assay with SF-539 CNS it was 60.5%; in the assay with UACC-257 melanoma it was 72.6%; in the assay on M14 melanoma it was 68.9%.

On to `Cc1nc2nc(C(F)(F)F)[nH]c2nc1C`, for which the growth in the assay with DU-145 prostate was 115%; in the assay with K-562 leukemia, 92.9%; in the assay on MALME-3M melanoma, 117%; in the assay on MDA-MB-231 breast, 114%; with RXF 393 renal, 106%; in the assay on SF-268 CNS, 102%. The growth was 78.6% with SF-295 CNS, 120% in the assay on SF-539 CNS, 100% in the assay with UACC-257 melanoma and 105% with M14 melanoma.

On to `O=C1c2ccccc2-c2nnc(-c3ccc(Br)cc3)cc21`, for which the growth in the assay with DU-145 prostate is 55.8%; in the assay with K-562 leukemia, 16.5%; in the assay on MALME-3M melanoma, -3.82% (active); with MDA-MB-231 breast it was 14.1%; in the assay with RXF 393 renal it was 33.7%; in the assay with SF-268 CNS, 59.3%. For the same compound, the growth was 13.6% with SF-295 CNS, 56.7% in the assay with SF-539 CNS, 52.6% in the assay with UACC-257 melanoma and 37.2% in the assay with M14 melanoma.

With `O=C1c2[nH]cc(CN[C@@H]3CCCN3)c2C(=O)c2c1c(O)c1ccccc1c2O`, the growth with DU-145 prostate was -98.6% (active); in the assay on K-562 leukemia, -81.5% (active); with MALME-3M melanoma it was -51.9% (active); with MDA-MB-231 breast it was -96.7% (active); with RXF 393 renal, -98.2% (active); with SF-268 CNS, -88.2% (active). The growth is 70.5% in the assay on SF-295 CNS, -94.1% (active) with SF-539 CNS, -64.9% (active) in the assay on UACC-257 melanoma and -72.8% (active) in the assay with M14 melanoma.

`NC(=O)c1cccc(-n2ccc3cc(NC(=O)Nc4ccc(Cl)c(Cl)c4)ccc32)n1`: the growth in the assay on DU-145 prostate was 83.7%; in the assay on K-562 leukemia, 63.4%; in the assay on MALME-3M melanoma, 85%; in the assay on MDA-MB-231 breast, 79.1%; in the assay on RXF 393 renal, 6.33% (active); in the assay with SF-268 CNS, 83%. The growth was 68.8% in the assay on SF-295 CNS, 64.1% in the assay on SF-539 CNS, 89.9% with UACC-257 melanoma and 78% in the assay with M14 melanoma.

Turning to `O=C1C2CC3C(CC2C(=O)[N]1[Sn]([c]1ccccc1)([c]1ccccc1)[c]1ccccc1)C1(Cl)C(Cl)=C(Cl)C3(Cl)C1(Cl)Cl` (stereo not given), the growth with DU-145 prostate is -94.5% (active); in the assay on K-562 leukemia it was -30.8% (active); in the assay with MALME-3M melanoma, -91.8% (active); in the assay on MDA-MB-231 breast it was -94.7% (active); with RXF 393 renal, -76.1% (active); in the assay with SF-268 CNS it was -88.7% (active). Besides, the growth with SF-295 CNS was -86.8% (active); in the assay with SF-539 CNS, -99.9% (active); in the assay on UACC-257 melanoma it was -99.3% (active); in the assay on M14 melanoma, -94% (active).

On to `COC(=O)c1c2c(c(C)[n+]([O-])c1C)C(=O)C(NCc1ccc(O)cc1)=CC2=O`, for which the growth in the assay with DU-145 prostate was -69.2% (active); with K-562 leukemia, 6.74% (active); with MALME-3M melanoma, -98.5% (active); in the assay on MDA-MB-231 breast, -10.3% (active); in the assay on RXF 393 renal, -4.53% (active); in the assay with SF-268 CNS, -9.31% (active). Moreover, the growth with SF-295 CNS is -9.04% (active); in the assay on SF-539 CNS it was -59.7% (active); with UACC-257 melanoma it was -62.4% (active); in the assay with M14 melanoma, -76.5% (active).

As to `CC(=O)N(CC(O)CO)c1c(I)c(C(=O)NCCO)c(I)c(C(=O)NCC(O)CO)c1I` (stereo not given), the growth in the assay with DU-145 prostate was 110%; with K-562 leukemia, 97%; in the assay on MALME-3M melanoma, 92.4%; with MDA-MB-231 breast, 90.5%; with RXF 393 renal, 103%; in the assay with SF-268 CNS, 105%. Besides, the growth in the assay on SF-295 CNS was 118%; with SF-539 CNS it was 100%; with UACC-257 melanoma it was 103%; in the assay with M14 melanoma it was 92.6%.
